Experimental data published in the supplement of paper PMC10849652.
Targets with a hit are over-represented here; the source holds about 7,900 in all. About 0.6% of all pairs of compound and target were hits.

Assays:
Test in all cases: log2 fold change, soluble protein after heating vs DMSO (PISA); higher = thermal stabilisation; K562 cells, 10 uM, 30 min; active = over 0.2 and 3.5 SD of the protein, either way, in both replicates (recomputed)
[1] = compound: C1=CC=C(C=C1)[C@H](COC2=CC3=C(C=C2)NC(=O)N3)NC(=O)C4=CC=CN(C4=O)CC5=CC(=C(C=C5)F)F
In short: (§1)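 Aliquots of K562 cells (2×10^6 cells/mL) treated with 10 μM compound for 30 min were heated for 3 min over 48°C-58°C. After pooling and extraction in PBS with 0.5% NP-40 at 4°C, soluble protein from a 21,000xg, 90 min spin was quantified by TMTpro 16plex LC-MS/MS with channel sums equalised. Thermal stability is expressed against control samples, from duplicates, as a log2 fold change.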

[2] = compound: CC1=C(SC2=C1C(=N[C@H](C3=NN=C(N32)C)CC(=O)N)C4=CC=C(C=C4)Cl)C
In short: as §1

[3] = compound: CC1=C2C(=CC=C1)N=C(N(C2=O)C3=CC=CC=C3C)CN4C=NC5=C(N=CN=C54)N
In short: as §1

[4] = compound: Cc1sc2c(c1C)C(c1ccc(Cl)cc1)=N[C@@H](CC(=O)OC(C)(C)C)c1nnc(C)n1-2
In short: as §1

[5] = compound: c1ccc([C@@H]2C[C@H]2NC2CCNCC2)cc1
In short: as §1

Measured: log2 fold change

GCC2 (UniProt Q8IWJ2)
Sequence of UniProt Q8IWJ2 (Q8IWJ2 whole entry, looked up): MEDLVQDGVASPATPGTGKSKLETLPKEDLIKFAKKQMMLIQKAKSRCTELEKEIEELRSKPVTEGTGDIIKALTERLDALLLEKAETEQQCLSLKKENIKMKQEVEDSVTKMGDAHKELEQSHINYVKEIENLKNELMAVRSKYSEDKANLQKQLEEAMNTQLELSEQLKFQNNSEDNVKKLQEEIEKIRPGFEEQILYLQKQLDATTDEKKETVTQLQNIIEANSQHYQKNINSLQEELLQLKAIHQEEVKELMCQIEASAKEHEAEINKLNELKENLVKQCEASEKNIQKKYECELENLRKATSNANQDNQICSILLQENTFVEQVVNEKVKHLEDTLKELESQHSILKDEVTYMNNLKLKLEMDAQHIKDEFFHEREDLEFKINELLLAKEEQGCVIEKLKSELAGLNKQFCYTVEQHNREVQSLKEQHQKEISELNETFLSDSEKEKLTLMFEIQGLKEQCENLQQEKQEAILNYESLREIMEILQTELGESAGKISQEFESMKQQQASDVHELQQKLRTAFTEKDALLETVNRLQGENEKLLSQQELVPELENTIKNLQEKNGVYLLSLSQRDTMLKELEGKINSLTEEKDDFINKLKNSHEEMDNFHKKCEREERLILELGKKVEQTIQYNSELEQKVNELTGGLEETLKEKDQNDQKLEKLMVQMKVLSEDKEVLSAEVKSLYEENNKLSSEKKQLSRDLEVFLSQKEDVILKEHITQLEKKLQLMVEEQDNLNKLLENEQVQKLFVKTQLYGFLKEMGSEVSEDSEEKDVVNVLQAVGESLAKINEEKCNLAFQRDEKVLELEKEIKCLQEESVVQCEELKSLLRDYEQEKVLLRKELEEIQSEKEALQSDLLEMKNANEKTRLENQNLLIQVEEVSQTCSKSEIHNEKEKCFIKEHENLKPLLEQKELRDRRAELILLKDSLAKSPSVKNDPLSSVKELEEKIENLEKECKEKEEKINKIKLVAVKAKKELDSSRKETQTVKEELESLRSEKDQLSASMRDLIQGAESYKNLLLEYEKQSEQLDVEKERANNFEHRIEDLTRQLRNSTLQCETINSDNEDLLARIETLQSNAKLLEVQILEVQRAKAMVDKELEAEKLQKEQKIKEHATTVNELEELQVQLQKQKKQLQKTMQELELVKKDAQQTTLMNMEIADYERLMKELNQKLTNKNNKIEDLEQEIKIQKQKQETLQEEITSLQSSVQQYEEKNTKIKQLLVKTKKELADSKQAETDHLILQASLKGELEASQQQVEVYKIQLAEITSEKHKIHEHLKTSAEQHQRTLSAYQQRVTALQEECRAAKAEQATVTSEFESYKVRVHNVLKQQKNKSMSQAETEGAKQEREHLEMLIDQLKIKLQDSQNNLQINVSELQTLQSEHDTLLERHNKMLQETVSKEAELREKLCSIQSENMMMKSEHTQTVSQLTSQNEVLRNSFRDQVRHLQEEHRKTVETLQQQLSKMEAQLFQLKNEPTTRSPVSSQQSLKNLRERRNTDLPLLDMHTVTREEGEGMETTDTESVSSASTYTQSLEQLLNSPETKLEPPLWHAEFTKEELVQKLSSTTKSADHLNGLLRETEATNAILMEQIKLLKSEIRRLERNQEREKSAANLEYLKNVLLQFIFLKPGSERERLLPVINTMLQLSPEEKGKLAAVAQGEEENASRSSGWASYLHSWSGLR
inactive: [1] -0.027 | [2] -0.116 | [3] 0.004 | [4] 0.066 | [5] -0.059

FLNA (UniProt P21333)
inactive: [1] -0.11 | [2] 0.016 | [3] 0.049 | [4] 0.019 | [5] -0.008

HDAC1 (UniProt Q13547)
Sequence of UniProt Q13547 (Q13547 whole entry, looked up): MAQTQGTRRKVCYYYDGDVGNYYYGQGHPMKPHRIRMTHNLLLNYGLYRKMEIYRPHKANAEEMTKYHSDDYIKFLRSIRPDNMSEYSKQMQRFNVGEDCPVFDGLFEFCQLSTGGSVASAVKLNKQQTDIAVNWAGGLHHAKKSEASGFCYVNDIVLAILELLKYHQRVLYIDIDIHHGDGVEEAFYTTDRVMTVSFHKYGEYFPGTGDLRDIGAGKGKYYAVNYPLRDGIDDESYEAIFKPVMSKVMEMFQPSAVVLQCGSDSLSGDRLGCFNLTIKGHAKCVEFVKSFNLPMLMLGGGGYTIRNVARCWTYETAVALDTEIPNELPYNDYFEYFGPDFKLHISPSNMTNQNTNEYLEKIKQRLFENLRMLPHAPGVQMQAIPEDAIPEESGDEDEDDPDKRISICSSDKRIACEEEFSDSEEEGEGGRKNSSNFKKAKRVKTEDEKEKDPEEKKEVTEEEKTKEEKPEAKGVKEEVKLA
inactive: [1] 0.004 | [2] 0 | [3] -0.004 | [4] 0.03 | [5] 0.154

GALK1 isoform 2 (UniProt P51570)
inactive: [1] -0.02 | [2] 0.016 | [3] -0.065 | [4] -0.024 | [5] -0.007

FBXO9 (UniProt Q9UK97)
Sequence of UniProt Q9UK97 (Q9UK97 whole entry, looked up): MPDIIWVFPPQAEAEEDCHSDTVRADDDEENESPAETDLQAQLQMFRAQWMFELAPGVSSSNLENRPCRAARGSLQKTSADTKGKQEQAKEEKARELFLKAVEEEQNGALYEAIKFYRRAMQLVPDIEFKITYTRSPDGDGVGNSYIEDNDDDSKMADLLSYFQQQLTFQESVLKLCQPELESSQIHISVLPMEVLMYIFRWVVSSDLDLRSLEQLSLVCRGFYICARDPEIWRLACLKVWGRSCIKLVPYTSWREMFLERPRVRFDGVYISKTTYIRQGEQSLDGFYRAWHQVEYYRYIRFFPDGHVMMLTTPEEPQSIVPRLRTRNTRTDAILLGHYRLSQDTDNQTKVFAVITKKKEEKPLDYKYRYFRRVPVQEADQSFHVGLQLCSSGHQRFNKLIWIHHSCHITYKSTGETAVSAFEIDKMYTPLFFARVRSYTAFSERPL
inactive: [1] -0.011 | [2] 0.23 | [3] 0.016 | [4] 0.161 | [5] 0.07

GTF3A (UniProt Q92664)
Sequence of UniProt Q92664 (Q92664 whole entry, looked up): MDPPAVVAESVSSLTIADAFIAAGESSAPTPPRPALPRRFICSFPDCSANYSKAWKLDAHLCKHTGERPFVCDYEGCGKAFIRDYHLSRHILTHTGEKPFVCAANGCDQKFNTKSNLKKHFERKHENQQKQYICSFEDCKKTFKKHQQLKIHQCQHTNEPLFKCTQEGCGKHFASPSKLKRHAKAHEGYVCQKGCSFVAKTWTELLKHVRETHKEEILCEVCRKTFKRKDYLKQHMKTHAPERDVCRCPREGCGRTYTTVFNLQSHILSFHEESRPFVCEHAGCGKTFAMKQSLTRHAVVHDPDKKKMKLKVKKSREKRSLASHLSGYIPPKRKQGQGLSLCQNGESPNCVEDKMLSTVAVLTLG
inactive: [1] 0.002 | [2] -0.001 | [3] 0.08 | [4] -0.072 | [5] -0.071

HOOK3 (UniProt Q86VS8)
Sequence of UniProt Q86VS8 (Q86VS8 whole entry, looked up): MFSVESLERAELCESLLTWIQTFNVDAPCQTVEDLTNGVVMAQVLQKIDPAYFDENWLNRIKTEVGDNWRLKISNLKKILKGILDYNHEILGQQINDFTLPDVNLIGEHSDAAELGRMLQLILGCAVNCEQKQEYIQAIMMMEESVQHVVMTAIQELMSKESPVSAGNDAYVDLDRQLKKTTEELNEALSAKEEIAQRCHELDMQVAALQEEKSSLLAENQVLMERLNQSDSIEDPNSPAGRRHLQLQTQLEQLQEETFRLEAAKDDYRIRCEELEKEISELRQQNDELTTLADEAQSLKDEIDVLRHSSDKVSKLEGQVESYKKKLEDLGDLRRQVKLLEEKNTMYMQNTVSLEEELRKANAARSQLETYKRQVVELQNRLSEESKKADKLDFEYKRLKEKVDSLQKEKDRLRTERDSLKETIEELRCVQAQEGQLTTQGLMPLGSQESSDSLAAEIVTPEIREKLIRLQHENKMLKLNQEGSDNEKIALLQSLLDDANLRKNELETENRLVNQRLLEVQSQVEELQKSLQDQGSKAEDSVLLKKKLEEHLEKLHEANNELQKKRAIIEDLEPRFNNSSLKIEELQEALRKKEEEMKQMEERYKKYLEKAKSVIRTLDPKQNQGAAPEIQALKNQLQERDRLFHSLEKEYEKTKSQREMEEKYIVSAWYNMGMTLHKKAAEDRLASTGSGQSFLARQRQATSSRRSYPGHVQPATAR
inactive: [1] -0.065 | [2] -0.003 | [3] 0.018 | [4] 0 | [5] 0.024

GBA2 (UniProt Q9HCG7)
Sequence of UniProt Q9HCG7 (Q9HCG7 whole entry, looked up): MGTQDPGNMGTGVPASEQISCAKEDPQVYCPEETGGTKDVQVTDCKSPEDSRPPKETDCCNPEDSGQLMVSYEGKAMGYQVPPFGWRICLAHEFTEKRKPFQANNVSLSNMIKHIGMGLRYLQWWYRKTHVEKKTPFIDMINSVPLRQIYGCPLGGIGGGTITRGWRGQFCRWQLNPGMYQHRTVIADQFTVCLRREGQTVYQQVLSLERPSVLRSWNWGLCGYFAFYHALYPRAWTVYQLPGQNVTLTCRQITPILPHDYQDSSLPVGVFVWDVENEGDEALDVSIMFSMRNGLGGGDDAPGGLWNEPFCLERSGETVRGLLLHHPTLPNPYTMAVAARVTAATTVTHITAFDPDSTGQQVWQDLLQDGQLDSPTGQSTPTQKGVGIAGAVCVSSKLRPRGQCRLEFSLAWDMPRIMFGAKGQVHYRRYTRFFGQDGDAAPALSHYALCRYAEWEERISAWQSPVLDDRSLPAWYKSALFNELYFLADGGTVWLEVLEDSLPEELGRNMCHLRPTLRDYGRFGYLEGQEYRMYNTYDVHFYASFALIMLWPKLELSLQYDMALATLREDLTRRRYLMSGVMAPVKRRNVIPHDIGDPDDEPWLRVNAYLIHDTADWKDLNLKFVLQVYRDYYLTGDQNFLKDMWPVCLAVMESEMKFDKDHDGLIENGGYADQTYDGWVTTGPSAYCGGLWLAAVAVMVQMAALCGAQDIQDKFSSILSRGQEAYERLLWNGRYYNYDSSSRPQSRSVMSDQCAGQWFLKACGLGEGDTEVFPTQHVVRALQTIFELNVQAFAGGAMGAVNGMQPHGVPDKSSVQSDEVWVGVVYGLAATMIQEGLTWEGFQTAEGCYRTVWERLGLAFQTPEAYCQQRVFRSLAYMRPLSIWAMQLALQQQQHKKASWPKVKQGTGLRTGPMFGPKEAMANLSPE
inactive: [1] 0.099 | [2] 0.012 | [3] 0.017 | [4] 0.034 | [5] 0.023

HBA1 (UniProt P69905)
Sequence of UniProt P69905 (P69905 whole entry, looked up): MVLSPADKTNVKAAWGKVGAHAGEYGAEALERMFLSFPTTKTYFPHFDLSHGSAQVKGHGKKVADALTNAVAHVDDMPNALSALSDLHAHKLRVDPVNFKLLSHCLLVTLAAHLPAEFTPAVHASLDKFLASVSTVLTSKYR
inactive: [1] -0.003 | [2] 0.163 | [3] 0.005 | [4] -0.167 | [5] -0.023
